Source: ChEMBL document CHEMBL3988442, “University of Dundee, Small-Polar-MMV Screening Library” (2021)
About 13,000 (27%) of roughly 48,000 compounds showed an effect of 50% or more. Some of the results follow.

tested on: Wolbachia pipientis; assay: Anti-Wolbachia Cell-Based Screen; format: functional; design: scale not given: in the data most compounds retested in dose-response had high values; conditions: 5 µM

Structure (SMILES) | Percent Effect [%]
c1coc(-c2noc(CN3CCC(c4ccn[nH]4)CC3)n2)c1 | 3.524
CN(C)c1ccc(CCCNC(=O)NCC(O)c2cccs2)cc1 (stereo unspecified) | 15.76
COc1ncccc1C(=O)N1CCn2c(COCC3CC3)cnc2C1C (stereo unspecified) | -2.491
CCc1ccc(C(=O)Nc2ccc(CC3CC(=O)NC3=O)cc2)s1 (stereo unspecified) | -2.558
COc1cccc(C(=O)NC(c2ccccn2)[C@H]2CC[C@H](CN)CC2)c1 (stereo partly specified) | 98.61
CC(C)c1noc([C@@H]2Cc3[nH]cnc3CN2C(=O)Nc2ccccc2)n1 | 2.136
CCN1CCCC(c2c(-c3ccccc3)ncn2CCCO)C1 (stereo unspecified) | -4.818
NC(=O)CN1CC2(CCC1=O)CCN(Cc1cc(F)ccc1Cl)CC2 | 6.267
CC1(C)CNC(=O)CN(C(=O)CCc2ccccc2)C1 | 92.84
CCOc1ccc(CNC(C)c2cccc(S(=O)(=O)NC)c2)cc1 (stereo unspecified) | 0.3734
Cc1cc(C)cc(C2(C(=O)NCC3CCN(CC(F)(F)F)C3)CC2)c1 (stereo unspecified) | 144.8
CCS(=O)(=O)NCCNCc1ccc(Cl)c2cccnc12 | 1.555
CC(c1nc(C2CC2)no1)N(C)Cc1ccc(C#N)cc1 (stereo unspecified) | 15.66
CCCOCCN1CCc2[nH]c(-c3ccc(OC)cc3)nc2C1 | 0.5641
CC(C)N(C)[C@@H]1CCN(Cc2nccs2)[C@H]1Cc1ccncc1.O=C(O)C(F)(F)F.O=C(O)C(F)(F)F.O=C(O)C(F)(F)F | -17.48
CCOC(C)c1nc(Cn2cccn2)cs1 (stereo unspecified) | -9.016
Cc1cccc(C(=O)N2CCCCC2c2[nH]ncc2S(C)(=O)=O)c1 (stereo unspecified) | 98.38
COc1ccc(-c2noc(C3CC(C(C)C)=NO3)n2)cc1 (stereo unspecified) | -24.09
O=C(c1cccnc1O)N1CCOC(Cc2cccc(C(F)(F)F)c2)C1 (stereo unspecified) | 16.06
Cc1cnn(CC2CCCN2CC(=O)Nc2cc(C)on2)c1 (stereo unspecified) | 104.6
O=C(c1ccsc1)N1C[C@@H]2C[C@@H](c3nnc(C4CC4)o3)O[C@@H]2C1 | 1.173
Cc1oncc1C(=O)NCc1cc(=O)n2c(n1)CN(C)CCC2.O=C(O)C(F)(F)F | -6.613

Structure (SMILES) | Percent Effect [%]
COc1cc(C(=O)N(C)C)ccc1NC(=O)c1ccsc1 | -14.53
O=C(O)C(F)(F)F.O=S(=O)(C1CC1)N1CCOCC2(CCN(c3ccccn3)C2)C1 (stereo unspecified) | 8.73
COc1ccc(C2(c3nc(-c4cnn(C)c4)no3)CCOCC2)cc1 | -8.889
O=C(c1cnc(NCC2CCCO2)c(Cl)c1)N1CCOCC1 (stereo unspecified) | 2.383
Cc1ccc(-c2cnnc(NCC3CCOCC3)n2)o1 | -4.072
COc1ccc(Cc2cccc(C3CCN(C)CC3)n2)cc1 | -4.713
Cc1[nH]ncc1CCCNC(=O)Nc1ccccc1 | -6.052
O=C(NCc1cccnc1)c1cn(CCc2ccccc2)nn1 | 77.17
CC(=O)N1CC2C[C@]2(NC(=O)c2ccco2)C1 (stereo partly specified) | -12.88
Cc1ccccc1OCCN(C)Cc1noc(CC(C)C)n1 | -23.34
CNC(=O)[C@@]12CCO[C@@H]1CCN(S(=O)(=O)c1ccccc1)C2 | -56.29
CCn1nc2c(cc1=O)CN(CCCOc1ccc(C#N)cc1)CC2 | -4.501
O=C(Cn1cc(I)cn1)N1CCOCC1 | 0.7374
N[C@H]1CN(C(=O)c2ccccc2Oc2ccccc2)C[C@@H]1C1CC1 | -0.964
Cc1nc(O)c2nnn(C[C@H]3CCCN3C(=O)CCC3CCCC3)c2n1 | 2.096
CCOCCCNCc1cc2c(C)cc(C)cc2n2c(=O)n(C)nc12 | 119.1
Cc1ccc(CN2CCCC3(CCCC(=O)N3C)C2)s1.O=C(O)C(F)(F)F (stereo unspecified) | 5.855
c1cncc(COCC2CN(Cc3ccsc3)Cc3ccnn3C2)c1 (stereo unspecified) | -8.281
O=C1CCC(C(=O)N(Cc2ccsc2)CC2CCCO2)=NN1 (stereo unspecified) | 39.45
CCC/C=C/c1ccc(CN2CCCC2)cn1 | -3.861
COc1ccc2c(c1)CC(NCCCn1cc(C)cn1)CC2 (stereo unspecified) | 28.69
CC(C)c1cc(C(=O)N2CCOC3(CCNCC3)C2)no1.O=C(O)C(F)(F)F | -1.615

Structure (SMILES) | Percent Effect [%]
Cc1c(F)cccc1S(=O)(=O)NCCN.Cl | -3.419
Cn1cnc2c1C(COCC1CCOCC1)CN(C(=O)c1ccco1)C2.O=C(O)C(F)(F)F (stereo unspecified) | -6.702
Cn1nnc2c1C(COCc1ccccn1)CN(C(=O)c1cccs1)C2.O=C(O)C(F)(F)F (stereo unspecified) | -3.747
Cc1cc(-c2cccnc2)nc(C2CCCN2S(C)(=O)=O)n1 (stereo unspecified) | 97.49
COCCc1noc(CNC2CCCN(c3cccnn3)C2)n1 (stereo unspecified) | 6.075
CS(=O)(=O)c1ccc(CN2C[C@@H]3OCC(=O)N(CC(N)=O)[C@@H]3C2)cc1 | 4.5
Cc1nc(CNC(=O)NC2CCCN(c3ncccn3)C2)cs1 (stereo unspecified) | 115.1
Cc1ccccc1C(=O)N1CC[C@H](O)[C@@H](N2CCOCC2)CC1 | 126.5
CC(C)c1nsc(N2CCc3sccc3C2)n1 | -3.315
COCC(=O)NC(c1ccc(Cl)cc1)c1noc(C)n1 (stereo unspecified) | 10.23
CN1CCN(C(=O)[C@@H]2CN(C)C[C@]23COc2ccc(F)cc2C3=O)CC1 | 67.23
CC(C)(C)n1cc(CNc2ccc(CNS(C)(=O)=O)cc2)cn1 | 115
CCC1CN(c2cnn(C)c(=O)c2Cl)CCO1 (stereo unspecified) | 22.68
CC1N(c2cnn(C)c2)C(=O)COC12CCN(Cc1ccco1)CC2.O=C(O)C(F)(F)F (stereo unspecified) | 117
CC(C)c1csc(C2CCCN(C(=O)c3ccc(=O)n(C)n3)C2)n1 (stereo unspecified) | -15.66
CCn1nnc(NCc2ccccc2OCc2ccc(Cl)cc2)n1 | 122
CCc1nc(N2CCCC(CCCOC)(C(=O)O)C2)ncc1C (stereo unspecified) | -7.437
CC(=O)Nc1c(C)noc1/C=C\c1ccc(S(=O)(=O)N2CCCC2)cc1 | 101.8
Cc1cc(C)n(CC2CCCN2C(=O)c2ccc3[nH]nnc3c2)n1 (stereo unspecified) | -17
CC(C)NC(=O)CCNC(=O)Nc1cnn(-c2ccccc2F)c1 | -8.567
O=C(c1ccccn1)N1CCCC(c2cc(C(F)F)n3ncnc3n2)C1 (stereo unspecified) | 111.1
Cc1nc(C)c(COc2ccc(N(C)S(C)(=O)=O)cc2)s1 | -26.99

Structure (SMILES) | Percent Effect [%]
O=C(NCc1cccs1)c1nc2c(o1)CN(CC1CC1)C2.O=C(O)C(F)(F)F | -6.948
CC1N(C)C(=O)COC12CCN(Cc1ccsc1)CC2.O=C(O)C(F)(F)F (stereo unspecified) | -20.67
CCS(=O)(=O)N1CCN(CCn2cccn2)c2nc(C)ccc2C1.O=C(O)C(F)(F)F | 99.61
Cc1ncsc1CCC(=O)N1CCn2cccc2C1c1cccnc1 (stereo unspecified) | 2.617
COCCS(=O)(=O)NCc1ccc(N(C)C)c(C)c1 | 78.12
CC(=O)NCc1ccc(C(=O)N2CCCCC2Cn2cccn2)o1 (stereo unspecified) | -0.4212
CC(=O)N1CCC(C(=O)Nc2nc(C3CC3)cs2)CC1 | 19.21
CC(=O)c1sc2nc3c(c(C(F)(F)F)c2c1N)CN(C(C)=O)CC3 | -4.263
CN(C)CC1CN(Cc2cc(Cl)cc3cccnc23)CCO1 (stereo unspecified) | -1.777
COCC1CN(C(=O)c2cccn2C)Cc2ncnn2C1 (stereo unspecified) | -3.009
CC1(c2cc[nH]n2)CCN(C(=O)c2ccc(Cl)cc2)CC1 | 120.3
Fc1ccc2[nH]c([C@H]3CCN(C4CCOCC4)C3)nc2c1 | -0.03029
c1ccc(-c2nc(CN3CCn4c(nnc4C4CC4)C3)no2)cc1 | -9.405
CC(C)c1nc(CN2CCN(CC3CCCO3)CC2)cs1 (stereo unspecified) | 2.342
O=C(Nc1ccc(Cl)cn1)c1cncc(C2CCNCC2)n1 | 119.3
CN(C)c1ccc(CCNC(=O)NCc2ccc(N(C)C)nc2)cc1 | 5.041
COCCNC(=O)NC1(c2ccccc2F)CC1 | 110
OCC1(Cc2ccc(Cl)cc2)CCN(Cc2ccccc2O)CC1 | -3.576
O=C(C1CCOC1)N1CCC(OCc2ccccc2)CC1 (stereo unspecified) | 104.9
CC1=NOC(C(=O)N2CCC(O)(c3ccc4nc(C)ccc4c3)CC2)C1 (stereo unspecified) | -15.54
Cc1csc(CN2CC(CO)Oc3ccccc32)n1 (stereo unspecified) | -31.8
CC(C)(C)c1cn2nc(N3CCCC3Cn3cncn3)sc2n1 (stereo unspecified) | -4.327

Structure (SMILES) | Percent Effect [%]
COc1ccc(CNc2cc(-c3nc(C)no3)ccn2)c(OC)c1 | -6.518
CN1N=C(C(=O)N2CCCN(c3ncccc3C#N)CC2)CCC1=O | -11.38
O=C(C[C@@H]1COC[C@H]2CN(C(=O)c3cccnc3)C[C@@H]12)N1CCCC1.O=C(O)C(F)(F)F | 97.49
CCS(=O)(=O)N1C[C@@H](O)[C@H](Oc2cccc(F)c2)C1 | 115.8
CC(NC(N)=O)C(=O)N(C)Cc1cccc(C(F)(F)F)c1 (stereo unspecified) | -8.418
Cc1cccc(OCCC(=O)N2CCCN(C(N)=O)CC2)c1C | -12.46
Fc1cccc(CN2CCC3(CCCN3c3ncccn3)CC2)c1.O=C(O)C(F)(F)F | 103.6
CCn1cnnc1CNC(=O)N1CCC(Cc2cccnc2)CC1 | 3.678
CN(CCc1ncnn1-c1ccccc1Cl)C1CCS(=O)(=O)C1 (stereo unspecified) | 107.4
O=C(CSc1ccccc1)N1CCc2c(ncnc2N2CCOCC2)C1 | 3.982
COC(=O)N(C)CCCC(=O)Nc1[nH]nc(-c2ccncc2)c1C | -7.715
COCC1(CNc2cc(C(C)C)nc(N)n2)CC1 | 12.37
c1ccc(CN2Cc3ccnn3CC(COCc3cccnc3)C2)nc1 (stereo unspecified) | -0.5546
Cc1ccoc1C(=O)N1CC[C@H]2[C@@H]1CCC(=O)N2c1cccnc1.O=C(O)C(F)(F)F | -7.796
CCOC[C@@H]1CC[C@H]2[C@H](CCN2C(=O)c2ccncc2F)O1 | 103.3
NC(=O)C1CCN(S(=O)(=O)c2cnn(-c3ccccc3)c2)CC1 | -7.83
COc1ccc(CNC(=O)Nc2ccc(S(=O)(=O)C(F)F)cc2)cc1 | 6.35
CC(CNC(=O)c1nnn(-c2ccccc2)c1C(F)(F)F)N(C)C (stereo unspecified) | 5.891
